Screening results deposited in PubChem by National Center for Advancing Translational Sciences (NCATS).
ALDH1A1 inh: blocks purified human ALDH1A1 activity | P00352 | Purified ALDH1A1, NADH fluorescence, propionaldehyde substrate | Potency, µM (titrated, usually from 75.3 µM), for the others: top-dose activity, negative = inhibition, actives largely listed as inhibitors | 220,000 tested, 7.3% active; active means well fitted inhibition curve with a large enough effect, not every such curve was filed as active; inconclusive means small, poorly fitted or top-dose-only effect, or another doubt; inactive means no such curve, though single readings can be large or run the other way;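 further: plate controls were no enzyme wells and a reference inhibitor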
Target sequence (P00352 whole entry, looked up): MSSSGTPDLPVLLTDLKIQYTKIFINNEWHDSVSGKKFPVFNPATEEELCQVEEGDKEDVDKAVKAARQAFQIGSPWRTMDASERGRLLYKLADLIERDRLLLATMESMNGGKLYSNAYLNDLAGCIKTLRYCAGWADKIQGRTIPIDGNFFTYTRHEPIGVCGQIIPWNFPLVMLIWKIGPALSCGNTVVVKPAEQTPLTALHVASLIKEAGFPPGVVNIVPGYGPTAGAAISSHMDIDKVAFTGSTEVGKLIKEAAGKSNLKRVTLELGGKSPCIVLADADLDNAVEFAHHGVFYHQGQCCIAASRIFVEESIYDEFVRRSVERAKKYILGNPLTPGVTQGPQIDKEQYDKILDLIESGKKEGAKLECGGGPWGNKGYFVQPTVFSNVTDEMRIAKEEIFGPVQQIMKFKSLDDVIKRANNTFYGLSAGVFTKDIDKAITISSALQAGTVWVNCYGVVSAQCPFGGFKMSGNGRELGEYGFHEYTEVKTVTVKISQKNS
HTT aggregate: mutant huntingtin aggregation inhibition; PC12 HttQ103-GFP aggregates, Acumen cytometry, 40 h; Potency, µM (top dose mostly 46.1 µM), inactives show top-dose activity change, negative = inhibition, usual class: inhibitors; 220,000 tested, 1.1% active; further: on the % scale 0 is the no-effect control and ±100 the full control effect; nearly all actives have a fitted effect of over 60% in size
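Quantitative HTS on tebufenozide-induced (100 nM) PC12 cells stably expressing polyQ103 Huntingtin exon 1–GFP. Reduction of bright GFP aggregates, detected by laser scanning cytometry after lysis, identified actives across the titration.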
Lamin A splicing: modulators of lamin A splicing. HeLa LMNA splicing GFP/RFP minigene ratio, 48 h. Potency, µM (titrated, usually from 46.1 µM), without a hit: at the highest dose ratio change, negative = inhibition, most hits filed as inhibitors. 200,000 tested, 0.01% active; active means well fitted inhibition curve with a large enough effect in the signal ratio, with a control signal flat, not every such curve was filed as active; inconclusive means small, poorly fitted or top-dose-only effect, or effect the other way, or a change in a side signal; the % refers to the signal ratio; further: on the % scale 0 is the no-effect control and ±100 the full control effect
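S3 HeLa stable clones carrying a lamin A-EGFP splicing minigene plus DsRed2 were seeded at 600 cells/well in Opti-MEM with 2% FBS, pin-dosed and incubated 48 h at 37°C. Acumen cytometry (488 nm) gave the GFP/RFP total-intensity ratio.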
HPGD block: blocks human HPGD enzyme activity. P15428. purified HPGD, NADH fluorescence kinetic, PGE2 substrate. Potency, µM, without a hit: at the highest dose activity change, negative = inhibition, most hits filed as inhibitors. 150,000 tested, 4.3% active; active means well fitted inhibition curve with a large enough effect, not every such curve was filed as active; inconclusive means small, poorly fitted or top-dose-only effect, or another doubt; inactive means no such curve, though single readings can be large or run the other way; further: on the % scale 0 is the no-effect control and ±100 the full control effect
Target sequence (P15428 whole entry, looked up): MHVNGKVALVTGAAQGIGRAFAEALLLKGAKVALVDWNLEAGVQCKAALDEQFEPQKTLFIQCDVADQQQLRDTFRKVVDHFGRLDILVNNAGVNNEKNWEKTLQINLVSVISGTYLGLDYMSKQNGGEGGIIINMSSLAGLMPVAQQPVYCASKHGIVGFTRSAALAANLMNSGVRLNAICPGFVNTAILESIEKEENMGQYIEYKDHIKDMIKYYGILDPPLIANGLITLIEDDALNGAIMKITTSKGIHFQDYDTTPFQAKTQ
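20 nM HPGD preincubated 15 min at room temperature with compound in 50 mM Tris-HCl pH 8, 0.01% Tween 20. Started with 1 mM NAD+ and 30 uM prostaglandin E2; NADH fluorescence (360/450 nm) read 5 times over 30-s intervals, last minus first.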
HTT cytoprotect: Huntington cell model cytoprotection by ATP luminescence. PC12 HTT-Q103 induced, cytoprotection, ATP luminescence, 40 h. Potency, µM (series often up to 56.4 µM), inactives show cytoprotection (ATP increase), most hits filed as activators. 230,000 tested, 0.14% active; further: % of control where 0% means no effect; nearly all actives have a fitted effect of over 45% in size
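Huntington model: PC12 line, ecdysone-inducible HTTQ103 exon1–GFP, tebufenozide 100 nM. Test articles in a dose series. Endpoint luminescence from cellular ATP.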
* = called active by the depositor; ? = inconclusive; · = no result given; [ ] = another dose, or the depositor's remark. A selection: hits, their analogues and other compounds. The true share with any hit is near 8.8%. Unless noted, the call rests on the fitted dose curve; in most records, active means well fitted curve in the direction sought with a large enough effect; inconclusive means small, poorly fitted or top-dose-only effect, or another doubt; inactive means no such curve, though single readings can be large; an effect the other way counts as inactive or inconclusive. Potency means the concentration at half of the fitted maximal effect.

SMILES | ALDH1A1 inh | HTT aggregate | Lamin A splicing | HPGD block | HTT cytoprotect
CC(=O)N(Cc1ccco1)C1(C(=O)NC2CCCC2)CCCCC1 | -8% | -4%[9.22 µM] | -4% | -6% | -15%
CCC(CC)C(=O)N1CCc2cc(OC)c(OC)cc2C1COc1ccc(C(=O)OC)cc1 (stereo not given) | · | · | -16%[46 µM] | · | ·
COc1ccc(N2CCN(Cc3nc4c(c(=O)n(C)c(=O)n4C)n3C(C)C)CC2)cc1 | · | · | 8%[46 µM] | · | ·
CC(C)(C)Sc1ccc(/C=N/O)cc1[N+](=O)[O-] | 22µM* | -8%[9.22 µM] | -4%[46 µM] | · | -13%
c1ccc(-n2ncc3c(N4CCCCC4)ncnc32)cc1 | ? | -15% | -18% | 18µM* | -124%
Cc1ccc2[nH]c3c(N4CCc5ccccc5C4)ncnc3c2c1 | -9% | 3.5µM* | -2% | -25% | -85%
COc1ccccc1N1CCN(CC2CN3C(=O)N(C)c4ccccc4C3=N2)CC1 (stereo not given) | 0% | · | · | · | -35%
CCCCSCCCNC(=S)Nc1ccccc1C | 4% | 22µM* | ? | · | -12%
COC(=O)c1csc(C(=O)c2c[nH]c3ccccc23)n1 | -2% | · | · | -13% | 29%
O=C(NCc1ccccc1)c1c2c(nc3ccccc13)C(=O)N(C1CCCCC1)C2 | · | · | -5%[46 µM] | · | ·
Cn1c(=O)c2c(n3c4ccccc4nc13)NC(=O)CC2c1ccccc1F (stereo not given) | · | · | -14%[46 µM] | · | ·
CC1(C)Cc2nc3sc4c(=O)n(CC(=O)NCc5ccco5)cnc4c3cc2CO1 | 22µM* | -4% | -18% | ? | -20%[0.074 µM]
Cc1ccc(-c2nc(NC(=O)CSc3nnc(C)s3)ns2)cc1 | ? | ? | 8% | ? | 0%
COc1ccc(CCNc2nc(SCc3cccc(Cl)c3)nc3ccccc23)cc1OC | · | · | 8%[46 µM] | · | ·
N#C/C(=N\Nc1cccc([N+](=O)[O-])c1)C(=O)c1ccc(Br)cc1 | 22µM* | 1.8µM* | · | · | ·
CCCSc1nc2ccsc2c(=O)n1CC | -4% | -8% | ? | · | 10%[10 µM]
CCC1Oc2ccc(Cl)cc2N(CC(=O)NCCc2ccc(Cl)cc2)C1=O (stereo not given) | · | · | -13%[46 µM] | · | ·
Cc1cccc(N(Cc2cc3ccccc3[nH]c2=O)C(=O)c2ccco2)c1C | 13µM* | -8% | -13% | -27% | 14%
O=P(O)(O)OP(=O)(O)O | -1%[13.5 µM] | -9% | -5% | -3% | -262%
Cc1cc(/C=N/n2cnnc2)c(C)n1-c1ccc(OCc2ccccc2F)cc1 | ? | 10µM* | ? | ? | -66%
O=C(Nc1ccccc1-c1ccccc1)c1cccc([N+](=O)[O-])c1 | 7.9µM* | 12% | 26% | -5% | 11%
CC(C)CCN1CCN(Cc2cnc(N3CCCC3)s2)CC1CCO (stereo not given) | -2% | 2% | · | · | -25%
O=C(Nc1ccccc1Cl)N1CCN(c2ccc3nnc(-c4ccccc4)n3n2)CC1 | ? | ? | -8% | ? | -30%
O=c1[nH]c(NNC(=S)NC2CCCCC2)nc2c1C1(CCCC1)Cc1ccccc1-2 | · | 17%[9.22 µM] | · | · | 21%[10 µM]
COc1ccc(NC(=O)c2nn(C)c3c2CS(=O)(=O)c2ccccc2-3)cc1Cl | · | · | 9%[46 µM] | · | ·
SMILES | ALDH1A1 inh | HTT aggregate | Lamin A splicing | HPGD block | HTT cytoprotect
COc1ccccc1CN(Cc1cc2cc(C)ccc2[nH]c1=O)Cc1nnnn1Cc1ccco1 | ? | 8% | 8% | ? | -28%
Cc1ccc(Cn2ncc(Cl)c(Cl)c2=O)cc1 | 25µM* | ? | -12% | -8% | 14%[10 µM]
CCN(CC)c1ccc(CNc2nc3ccccc3n2C)cc1 | · | -6%[9.22 µM] | · | · | 11%[10 µM]
COc1ccc(NS(=O)(=O)c2cccc(NC(=O)c3ccc(Cl)nc3)c2)cc1 | 14% | 2.5µM* | -11%[46 µM] | · | 14%[10 µM]
Cc1cccc(/C(N)=N/OC(=O)COc2ccc(Cl)cc2)c1 | 11% | 21% | -2%[46 µM] | · | -11%
O=C(Nc1nccs1)C1CCCN1S(=O)(=O)c1ccc(Cl)cc1 (stereo not given) | 18µM* | 7% | 10% | -19% | -11%[10 µM]
COc1ccc(Cl)cc1-c1n[nH]c(=S)n1C | -9% | 8%[1.84 µM] | -5% | -21% | -22%
CN(c1ccccc1)S(=O)(=O)c1cccc(C(=O)NCCc2ccc(O)c(O)c2)c1 | 28µM* | ? | -24%[46 µM] | · | 15%
Cc1ccc(-n2c(-c3ccc(Br)cc3)c[n+]3c2CCc2ccc4cccnc4c2-3)cc1 | 6% | 1.8µM* | 1% | -2% | -111%
Cc1ccc(C(=O)N/N=C/c2cn(Cc3ccccc3)c3ccccc23)cn1 | 13µM* | 9%[9.22 µM] | · | · | 3%[10 µM]
COc1ccc(C(=O)C2CCCN(C(=O)c3cc(C(C)C)no3)C2)cc1F (stereo not given) | 1.6µM* | -10%[9.22 µM] | · | · | -9%[10 µM]
O=C1CCC/C1=C/Nc1ccc(Cl)cc1 | -5% | -20% | · | · | 8%
COc1ccc(S(=O)(=O)NCC2CCC(C(=O)NCc3ccco3)CC2)cc1 (stereo not given) | 13% | 10% | ? | · | 22%
Cc1cccc(/C=C(\C(=O)C(=O)O)c2ccc3ccccc3n2)c1 | 7.9µM* | -2% | ? | · | -57%
CC(C)Oc1ccccc1/C=N/NC(=O)c1ccc(F)cc1 | ? | -4% | 1% | -26% | 2%[10 µM]
Cc1nn(-c2ccccc2)c2c1N(CCCC(=O)NCc1ccc(N(C)C)cc1)C(=O)CS2 | · | · | 3%[46 µM] | · | ·
Fc1ccc(N=C2NN=C(c3cc(F)ccc3F)CS2)cc1 | ? | ? | ? | -21% | 38%[1.9 µM]
O=C(c1nc2ccc(Cl)cn2c1CNCCn1ccnc1)N1CCCCCCC1 | ? | 18%[9.22 µM] | ? | · | -8%[10 µM]
CC(C)=CCC/C(C)=C/CC/C(C)=C/CSCC(=O)O | 0% | · | · | -12% | -24%
COc1ccc(-c2cc(C(=O)NCc3cccs3)no2)cc1 | · | -1%[9.22 µM] | · | · | 5%[10 µM]
Cc1ccc(-c2n[nH]c(=O)c3ccccc23)cc1S(=O)(=O)NCCO | 7% | -2% | -22% | 14µM* | 4%
CCOC(=O)/C(C(=O)Nc1ccccc1Br)=C1/NC(C)(C)Cc2ccccc21 | 28µM* | 13% | -1% | -13% | -9%[10 µM]
CN(C)c1ccc(C(=O)/C=C/c2ccc(Br)cc2)cc1 | 2% | -2% | 5% | -7% | ·
CCOc1ccc(Cn2c(O)cc(=O)[nH]c2=O)cc1 | 18µM* | 9% | -7% | -12% | -4%[10 µM]
Cc1ccc(Nc2nnc(SCc3cc(=O)n4ccsc4n3)s2)c(C)c1 | ? | 3% | 3% | -16% | 18%[10 µM]
Cc1c(/C=N/NC(=O)c2ccccc2O)c2ccccn2c1C(=O)c1ccc(F)cc1 | -10% | -4% | ? | 28µM* | 3%[0.074 µM]
CC(=O)[C@@H]1[C@H]2[C@H](C(=O)[C@H]3OC[C@@H]2O3)[C@H]2C=Cc3ccccc3N21 | 25µM* | · | · | -25% | 8%[1.9 µM]
COc1ccc(Nc2ncnc3ccccc23)cc1 | 14% | 11µM* | -3% | -4% | 1%
